Among all 5,500 compounds or so, about 2,000 (36%) were called active. Not shown: some 18% with an inconclusive outcome. Rule as the data show it: active = normalized growth mostly below about 0.91 (no sharp cut-off); inconclusive = no clear call, values can overlap the other calls; inactive = mostly above about 0.92. The list shows a part of the results.
Experiment: chemical genetic growth profiling, strain panel (AID 1159580);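 also: tested at 20 µM; growth read once vehicle control cultures reached saturation at 30 °C; 1 = growth at the plate median or of vehicle wells; lower values mean less growth of the strain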
Settings: growth OD
[1] = S. cerevisiae deletion strains, locus YGR078C, strain PAC10, stronger effect = lower value
[2] = S. cerevisiae deletion strains, locus YPL055C, strain LGE1, stronger effect = lower value
[3] = S. cerevisiae deletion strains, locus YPL241C, strain CIN2, stronger effect = lower value

Measured: normalized growth

CC12CCC(C1)C(C)(C)C2NC(=O)c1cccs1 (stereo not given)
inactive: S. cerevisiae deletion strains, locus YAL013W, strain DEP1, stronger effect = lower value 0.976 | S. cerevisiae deletion strains, locus YBR229C, strain ROT2, stronger effect = lower value 1.01 | S. cerevisiae deletion strains, locus YDL101C, strain DUN1, stronger effect = lower value 0.995 | S. cerevisiae deletion strains, locus YDL134C, strain PPH21, stronger effect = lower value 0.991 | S. cerevisiae deletion strains, locus YDR150W, strain NUM1, stronger effect = lower value 0.907 | S. cerevisiae deletion strains, locus YEL061C, strain CIN8, stronger effect = lower value 1.02 | [1] 0.98 | S. cerevisiae deletion strains, locus YHR030C, strain SLT2, stronger effect = lower value 0.848 | S. cerevisiae deletion strains, locus YHR087W, strain rtc3, stronger effect = lower value 0.983 | S. cerevisiae deletion strains, locus YJL187C, strain SWE1, stronger effect = lower value 0.992 | S. cerevisiae deletion strains, locus YJR043C, strain POL32, stronger effect = lower value 0.956 | S. cerevisiae deletion strains, locus YJR075W, strain HOC1, stronger effect = lower value 0.97 | S. cerevisiae deletion strains, locus YLR039C, strain RIC1, stronger effect = lower value 1.03 | S. cerevisiae deletion strains, locus YLR058C, strain SHM2 (second series), stronger effect = lower value 0.994 | S. cerevisiae deletion strains, locus YLR085C, strain ARP6, stronger effect = lower value 0.944 | S. cerevisiae deletion strains, locus YLR262C, strain YPT6, stronger effect = lower value 1.03 | S. cerevisiae deletion strains, locus YML094W, strain GIM5, stronger effect = lower value 0.976 | S. cerevisiae deletion strains, locus YMR219W, strain ESC1, stronger effect = lower value 0.988 | S. cerevisiae deletion strains, locus YMR263W, strain SAP30, stronger effect = lower value 0.942 | S. cerevisiae deletion strains, locus YMR307W, strain GAS1, stronger effect = lower value 0.834 | S. cerevisiae deletion strains, locus YNL153C, strain GIM3, stronger effect = lower value 1 | S. cerevisiae deletion strains, locus YNL298W, strain CLA4 (second series), stronger effect = lower value 0.983 | S. cerevisiae deletion strains, locus YNL322C, strain KRE1, stronger effect = lower value 0.987 | S. cerevisiae deletion strains, locus YNR030W, strain Alg12, stronger effect = lower value 0.995 | S. cerevisiae deletion strains, locus YOL006C, strain TOP1, stronger effect = lower value 0.924 | [2] 0.968 | [3] 0.976 | S. cerevisiae deletion strains, locus YPR135W, strain CTF4, stronger effect = lower value 0.858 | S. cerevisiae strains, strain wild type, stronger effect = lower value 0.954

CC[N+](C)(C)Cc1ccccc1Br
inactive: S. cerevisiae deletion strains, locus YAL040C, strain CLN3, stronger effect = lower value 0.99 | S. cerevisiae deletion strains, locus YCL061C, strain MRC1 (second series), stronger effect = lower value 1.01 | S. cerevisiae deletion strains, locus YDR363W, strain ESC2, stronger effect = lower value 0.991 | S. cerevisiae deletion strains, locus YER002W, strain NOP16, stronger effect = lower value 0.993 | [1] 0.99 | S. cerevisiae deletion strains, locus YNL175C, strain NOP13, stronger effect = lower value 1.01 | S. cerevisiae deletion strains, locus YNL197C, strain WHI3, stronger effect = lower value 1.01 | S. cerevisiae deletion strains, locus YNL224C, strain SQS1, stronger effect = lower value 0.983 | S. cerevisiae deletion strains, locus YOR083W, strain WHI5 (second series), stronger effect = lower value 0.974 | [2] 0.999 | [3] 1.01

From PubChem BioAssay AID1159580 (chemical genetic matrix, 2015)
